Measured values from PubChem BioAssay (NCI).
Compounds without any hit were thinned out: in the full panel of roughly 79,000, 15% have a hit. The source made the active and inactive calls. Rule as the data show it: active = growth inhibition above about 70%; inactive = the rest.

Experiments:
[1] = NCI Yeast Anticancer Drug Screen. Data for the rad52 strain (AID 147);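 also: 0% = growth of vehicle-treated control cultures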; settings: S. cerevisiae rad52 mutant growth inhibition, stronger effect = higher value
Outline: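 Yeast strain carrying a DNA damage repair alteration was exposed to test compounds. Growth inhibition was measured relative to vehicle-treated controls.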

[2] = NCI Yeast Anticancer Drug Screen. Data for the wt1 strain (AID 149);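 also: 0% = growth of vehicle-treated wt1 cultures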; settings: S. cerevisiae wt1 strain (SPY 50644) growth inhibition, stronger effect = higher value
Outline: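 Compounds are added to wt1 yeast cultures. Growth is then measured. Inhibition is expressed relative to vehicle-treated controls.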

[3] = NCI Yeast Anticancer Drug Screen. Data for the rad50EPP+ strain (AID 151);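 also: 0% = growth of vehicle-treated control cultures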; settings: S. cerevisiae rad50 mutant strain, stronger effect = higher value
Outline: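 Yeast strain carrying rad50 alteration (rad50EPP+) exposed to compounds; growth inhibition measured relative to vehicle-treated controls.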

[4] = NCI Yeast Anticancer Drug Screen. Data for the mgt1 strain (AID 153); settings: S. cerevisiae mgt1 mutant growth inhibition, stronger effect = higher value
Outline: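 Yeast mgt1 strain (DNA repair/cell-cycle alteration panel) exposed to compounds; growth inhibition measured relative to vehicle-treated controls.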

[5] = NCI Yeast Anticancer Drug Screen. Data for the rad50 strain (AID 155);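 also: 0% = growth of vehicle-only cultures of the same strain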; settings: S. cerevisiae rad50 strain growth inhibition, stronger effect = higher value
Outline: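 Inhibition values express reduced yeast growth in compound-treated cultures relative to vehicle-treated controls.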

[6] = NCI Yeast Anticancer Drug Screen. Data for the mec2-1 strain (AID 157); settings: S. cerevisiae mec2-1 strain, stronger effect = higher value
Outline: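 mec2-1 yeast strain, carrying an alteration in DNA damage repair or cell cycle control, was exposed to compounds; growth inhibition was measured relative to vehicle-treated controls.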

[7] = NCI Yeast Anticancer Drug Screen. Data for the sgs1 mgt1 strain (AID 161);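 also: 0% = growth of cultures given vehicle only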; settings: S. cerevisiae sgs1 mgt1 strain, stronger effect = higher value
Outline: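 Compounds are added to genetically altered yeast, and growth is compared with cultures given vehicle alone to give percent inhibition.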

[8] = NCI Yeast Anticancer Drug Screen. Data for the cln2 rad14 strain (AID 165);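 also: 0% = growth equal to vehicle treated cultures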; settings: S. cerevisiae cln2 rad14 strain, stronger effect = higher value
Outline: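 Yeast carrying cln2 and rad14 alterations (cell cycle control and DNA damage repair) were exposed to compounds. Growth inhibition was measured against vehicle-treated controls.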

[9] = NCI Yeast Anticancer Drug Screen. Data for the bub3 strain (AID 167); settings: S. cerevisiae bub3 mutant strain, stronger effect = higher value
Outline: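 Steps: expose the mutant yeast strain to compound; grow alongside vehicle-treated cultures; measure growth; express inhibition against the vehicle cultures.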

[10] = NCI Yeast Anticancer Drug Screen. Data for the wt2 strain (AID 169);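 also: 0% = growth of vehicle-treated yeast cultures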; settings: S. cerevisiae wt2 strain growth inhibition, stronger effect = higher value
Outline: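 Yeast cells were exposed to test compounds, and growth inhibition was measured relative to vehicle-treated controls.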

[11] = NCI Yeast Anticancer Drug Screen. Data for the mlh1 strain (AID 171);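 also: 0% = growth of vehicle-treated control cultures of the same strain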; settings: S. cerevisiae mlh1 strain growth inhibition, stronger effect = higher value
Outline: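 Yeast carrying a defined genetic alteration in DNA damage repair or cell cycle control were exposed to test compounds. Growth inhibition was measured relative to vehicle-treated controls.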

[12] = NCI Yeast Anticancer Drug Screen. Data for the sgs1 strain (AID 173);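 also: 0% = growth of vehicle-only control cultures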; settings: S. cerevisiae sgs1 mutant, stronger effect = higher value
Outline: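 Yeast mutant strains carrying defined defects in DNA damage repair or cell cycle control were exposed to test compounds. Growth inhibition was scored against vehicle-treated controls.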

[13] = NCI Yeast Anticancer Drug Screen. Data for the mlh1 rad18 strain (AID 175); settings: S. cerevisiae mlh1 rad18 strain growth inhibition, stronger effect = higher value
Outline: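 Growth inhibition of the yeast strain was measured after compound exposure and expressed relative to vehicle-treated controls. The strain carries defined defects in DNA damage repair.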

[14] = NCI Yeast Anticancer Drug Screen. Data for the rad18 strain (AID 177); settings: S. cerevisiae rad18 mutant growth inhibition, stronger effect = higher value
Outline: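 Yeast carrying a defined DNA damage repair alteration were exposed to compounds. Growth inhibition was expressed relative to vehicle-treated controls.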

[15] = at 5.0 µM (retest, dose inferred, filed as 0.5)
[16] = at 50.0 µM (retest, dose inferred, filed as 5.0)

Measured: growth inhibition

O=C1C=CC(=Nc2ccc3c(c2)Cc2cc(NC(=O)C(F)(F)F)ccc2-3)O1
inactive: [1]; at 1.2 µM 4% | [1]; at 3.7 µM 8% | [1]; at 11.0 µM 21% | [1]; at 33.0 µM 33% | [2]; at 1.2 µM 3% | [2]; at 3.7 µM 4% | [2]; at 11.0 µM 11% | [2]; at 33.0 µM 20% | [3]; at 1.2 µM 8% | [3]; at 3.7 µM 40% | [4]; at 1.2 µM 1% | [4]; at 3.7 µM 5% | [4]; at 11.0 µM 12% | [4]; at 33.0 µM 36% | [5]; at 1.2 µM 2% | [5]; at 3.7 µM 7% | [5]; [15] 44% | [5]; at 11.0 µM 20% | [5]; at 33.0 µM 55% | [6]; at 1.2 µM 5% | [6]; at 3.7 µM 14% | [6]; at 11.0 µM 28% | [6]; at 33.0 µM 48% | [7]; [15] 51% | [8]; [15] 7% | [8]; at 50.0 µM 3.55% | [9]; at 1.2 µM -7% | [9]; at 3.7 µM -6% | [9]; [15] 25% | [9]; at 11.0 µM 0% | [9]; at 33.0 µM 13% | [10]; at 1.2 µM 1% | [10]; at 3.7 µM 3% | [10]; at 11.0 µM 15% | [10]; at 33.0 µM 26% | [11]; at 1.2 µM 3% | [11]; at 3.7 µM 9% | [11]; at 11.0 µM 22% | [11]; at 33.0 µM 39% | [12]; at 1.2 µM 7% | [12]; at 3.7 µM 15% | [12]; at 11.0 µM 34% | [12]; at 33.0 µM 63% | [14]; at 1.2 µM 4% | [14]; at 3.7 µM 13% | [14]; at 11.0 µM 32% | [14]; at 33.0 µM 57%
active: [1]; at 100.0 µM 97% | [2]; at 100.0 µM 95% | [3]; at 11.0 µM 81% | [3]; at 33.0 µM 91% | [3]; at 100.0 µM 98% | [4]; at 100.0 µM 96% | [5]; [16] 96% | [5]; at 50.0 µM 82.4% | [5]; at 100.0 µM 97% | [6]; [15] 88% | [6]; [16] 95% | [6]; at 50.0 µM 96% | [6]; at 100.0 µM 96% | [7]; [16] 97% | [7]; at 50.0 µM 98.3% | [8]; [16] 93% | [9]; [16] 96% | [9]; at 50.0 µM 87.7% | [9]; at 100.0 µM 96% | [10]; at 100.0 µM 98% | [11]; at 100.0 µM 98% | [12]; at 100.0 µM 98% | [13]; [15] 79% | [13]; [16] 94% | [13]; at 50.0 µM 98.3% | [14]; at 100.0 µM 96%
